Laboratory results as given in PubChem BioAssay (NCATS).
Several values for one entry are separate records, joined by “and”; a condition that tells them apart may be missing. Equal entries are not always repeated. Inconclusive results are not listed. Activity calls are given as the source filed them. Calls come from the whole dose curve; as a rule, active = well fitted curve in the direction sought with a large enough effect; inconclusive = small, poorly fitted or top-dose-only effect, or another doubt; inactive = no such curve, though single readings can be large; an effect the other way counts as inactive or inconclusive.

Experiments:
[1] = molecular target: Cytochrome P450 3A7 (Homo sapiens) (UniProt P24462); assay: Cytochrome P450 family 3 subfamily A member 7 (CYP3A7) small molecule antagonists: luciferase biochemical qHTS assay (AID 1963596); note: nearly all actives have a fitted effect of over 40% in size
Sequence of Cytochrome P450 3A7 (Homo sapiens) (P24462 whole entry, looked up): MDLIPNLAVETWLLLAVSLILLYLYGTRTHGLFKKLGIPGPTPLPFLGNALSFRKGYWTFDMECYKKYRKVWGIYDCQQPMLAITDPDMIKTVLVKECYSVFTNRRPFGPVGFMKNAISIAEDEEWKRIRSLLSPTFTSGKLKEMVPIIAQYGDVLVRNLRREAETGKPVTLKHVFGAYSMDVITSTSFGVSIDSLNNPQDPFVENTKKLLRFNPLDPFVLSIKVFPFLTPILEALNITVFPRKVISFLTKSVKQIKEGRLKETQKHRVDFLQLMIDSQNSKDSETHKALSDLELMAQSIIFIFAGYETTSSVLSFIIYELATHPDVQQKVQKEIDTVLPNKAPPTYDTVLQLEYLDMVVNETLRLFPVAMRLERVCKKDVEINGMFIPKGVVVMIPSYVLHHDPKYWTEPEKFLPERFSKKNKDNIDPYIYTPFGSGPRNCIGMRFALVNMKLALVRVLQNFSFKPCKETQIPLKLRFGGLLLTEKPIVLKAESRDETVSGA
Summary of the method: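 Luminescence from luciferin released by CYP3A7 from a proluciferin substrate, read 20 min after detection reagent. Compound and enzyme-substrate mix sat 10 min before NADPH regeneration solution; reaction ran 1 h at room temperature.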

[2] = Viability qHTS for spleen associated tyrosine kinase inhibitor (SYKi) naive MV4-11 cells (AID 1963823); note: nearly all actives have a fitted effect of over 40% in size
Summary of the method: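 Seeding of 500 SYKi-naive MV4-11 cells per well onto pre-dispensed compounds preceded a 72 hr incubation at 37 C. Luminescent CellTiter-Glo signal, read after 10 min at room temperature, reflected viable cells.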

[3] = Viability qHTS for spleen associated tyrosine kinase inhibitor (SYKi) drug resistant MV4-11 cells (AID 1963824); note: nearly all actives have a fitted effect of over 35% in size
Summary of the method: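 SYK inhibitor-resistant MV4-11 AML cells, 500 per well, added to predispensed compounds and incubated 72 hr at 37 C, 5% CO2. Viability measured by CellTiter-Glo luminescence after 10 min at room temperature.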

[4] = Quantitative highthroughput screen to assess conditional lethalithy of NOMO1 cells grown in RPMI1640 with untreated serum (RPMI+s) (AID 1963876); note: nearly all actives have a fitted effect of over 35% in size;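 for Viability: 100% = DMSO wells and 0% = empty wells without cells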
Summary of the method: (§1)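 Each medium arm—HPLM with 10% dialyzed FBS, or RPMI1640 with 5 mM glucose and 10% untreated or dialyzed FBS—was screened against an 11-point, 3-fold compound titration for 48 h at 37 °C, with CellTiter-Glo luminescence as endpoint.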

[5] = Quantitative highthroughput screen to assess conditional lethalithy of NOMO1 cells grown in Human Plasma-Like Medium with dialyzed fetal bovine serum (HPLM+ds) (AID 1963878); note: nearly all actives have a fitted effect of over 35% in size;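 for Viability: 100% = DMSO wells and 0% = empty wells on each plate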
Summary of the method: as §1

[6] = Quantitative highthroughput screen to assess conditional lethalithy of SEM cells grown in Human Plasma-Like Medium with dialyzed fetal bovine serum (HPLM+ds) (AID 1963882); note: nearly all actives have a fitted effect of over 35% in size; for Viability: series mostly up to about 46 µM
Summary of the method: as §1

[7] = Quantitative highthroughput screen to assess conditional lethalithy of SEM cells grown in RPMI1640 with unreated serum (RPMI+s) (AID 1963883); note: nearly all actives have a fitted effect of over 35% in size;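 for Viability: 100% = DMSO wells and 0% = empty wells without cells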
Summary of the method: as §1

[8] = Quantitative highthroughput screen to assess conditional lethalithy of SEM cells grown in RPMI1640 with dialyzed fetal bovine serum (RPMI+ds) (AID 1963884); note: nearly all actives have a fitted effect of over 35% in size;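 for Viability: series mostly up to about 46 µM; 100% = DMSO control wells and 0% = empty wells without cells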
Summary of the method: as §1

[9] = Cellular viability qHTS for adrenocortical cancer (ACC) cell line SW-13 (AID 1963989); settings: SW-13 ACC cells viability, CellTiter-Glo, 48 h; activity (max response): active compounds read low; note: nearly all actives have a fitted effect of over 65% in size;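 for activity (max response): cells grown in serum-free medium with ITS supplement; % is set by controls: 0 for no effect and ±100 for the full control effect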
Summary of the method: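 Here, serum-free SW-13 cultures were dosed up to 46 uM. Following 48 h, ATP-dependent luminescence (CellTiter-Glo) reported viable cells, and logistic modeling produced IC50 values.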

[10] = Cellular viability qHTS for adrenocortical cancer (ACC) cell line NCI-H295R (AID 1963990); note: nearly all actives have a fitted effect of over 60% in size
Summary of the method: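 Viability of NCI-H295R after 48 h of treatment (final up to 46 uM) measured through cellular ATP luminescence.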

[11] = Quantitative highthroughput screen to assess conditional lethalithy of P12 Ichikawa cells grown in Human Plasma-Like Medium with dialyzed fetal bovine serum (HPLM+ds) (AID 1963879); settings: Potency: viability; note: nearly all actives have a fitted effect of over 35% in size; for Viability: series mostly up to about 46 µM
Summary of the method: as §1

[12] = Quantitative highthroughput screen to assess conditional lethalithy of P12 Ichikawa cells grown in RPMI1640 with dialyzed fetal bovine serum (RPMI+ds) (AID 1963880); settings: Potency: P12-Ichikawa viability; note: nearly all actives have a fitted effect of over 35% in size;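 for Viability: 100% = DMSO wells and 0% = empty wells on each plate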
Summary of the method: as §1

[13] = Quantitative highthroughput screen to assess conditional lethalithy of P12 Ichikawa cells grown in RPMI1640 with untreated serum (RPMI+s) (AID 1963881); settings: Potency: viability; note: nearly all actives have a fitted effect of over 35% in size;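 for Viability: series mostly up to about 46 µM; 100% = DMSO wells and 0% = empty wells without cells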
Summary of the method: as §1

[14] = Quantitative highthroughput screen to assess conditional lethalithy of NOMO1 cells grown in RPMI1640 with dialyzed fetal bovine serum (RPMI+ds) (AID 1963877); note: nearly all actives have a fitted effect of over 30% in size;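 for Viability: series mostly up to about 46 µM; 100% = DMSO control wells and 0% = empty wells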
Summary of the method: as §1
Potency is the fitted concentration of half-maximal effect.

Oc1c(Cl)cc(Cl)c2cccnc12
inactive: Potency [1] | Potency [4] | Potency [5]
active: Potency [2] 5.25 µM | Potency [3] 8.33 µM | Potency [6] 16.6 µM | Potency [7] 18.7 µM | Potency [8] 18.7 µM | Potency [9] 3.55 µM | Potency [10] 7.94 µM

Cc1coc2c1C(=O)C(=O)c1c-2ccc2c1CCCC2(C)C
active: Potency [2] 1.86 µM | Potency [3] 1.86 µM
inactive: Potency [1] | Potency [4] | Potency [5] | Potency [11] | Potency [12] | Potency [13] | Potency [6] | Potency [7] | Potency [8] | activity (max response) [9] 2.82%

Cn1c(=O)c2c(ncn2CC(O)CO)n(C)c1=O (stereo unspecified)
inactive: Potency [1] | Potency [2] | Potency [3] | Potency [5] | Potency [11] | Potency [12] | Potency [13] | Potency [6] | Potency [8] | activity (max response) [9] 9.53% and 9.36% | Potency [10]

COc1cccc2c1CCCC2CCCN1CCN(C2CCCCC2)CC1 (stereo unspecified)
active: Potency [2] 16.6 µM | Potency [3] 10.5 µM | Potency [4] 20.9 µM | Potency [12] 18.7 µM | Potency [9] 22.4 µM
inactive: Potency [1]

Cn1nnc2c(C(N)=O)ncn2c1=O
active: Potency [5] 18.7 µM | Potency [6] 0.332 µM | Potency [8] 0.235 µM
inactive: Potency [1] | Potency [2] | Potency [3] | activity (max response) [9] -0.0469% and 5.28% | Potency [10]

COC(=O)Nc1nc2ccc(S(=O)c3ccccc3)cc2[nH]1 (stereo unspecified)
active: Potency [2] 16.6 µM and 841 nM | Potency [3] 14.8 µM and 668 nM | Potency [11] 7.43 µM | Potency [10] 4.47 µM and 259 nM
inactive: Potency [1] | Potency [12]

COc1cc2c(c(OC)c1OC)-c1ccc(OC)c(=O)cc1[C@@H](NC(C)=O)CC2
inactive: Potency [1] | Potency [4] | Potency [8]
active: Potency [2] 23.7 nM and 18.6 nM | Potency [3] 16.8 nM and 14.8 nM | Potency [9] 25.9 nM and 35.5 nM | Potency [10] 92 nM and 100 nM

Nc1ccn([C@H]2CC[C@@H](CO)O2)c(=O)n1
inactive: Potency [1] | Potency [2] | Potency [3] | activity (max response) [9] 0.291%
active: Potency [5] 23.5 µM | Potency [8] 7.43 µM

CC(C)Cn1cnc2c(N)nc3ccccc3c21
inactive: Potency [1] | Potency [2] | Potency [3] | Potency [14] | Potency [5] | Potency [11] | Potency [12] | Potency [13] | Potency [6] | Potency [7] | Potency [8] | activity (max response) [9] 0.433% and -11.1% | Potency [10]

COc1c(N2CCNC(C)C2)c(F)cc2c(=O)c(C(=O)O)cn(C3CC3)c12 (stereo unspecified)
inactive: Potency [1] | Potency [4] | Potency [5] | Potency [11] | Potency [13] | activity (max response) [9] -4.21% and 1.72% | Potency [10]
active: Potency [2] 18.6 µM | Potency [3] 14.8 µM | Potency [6] 0.743 µM | Potency [8] 0.662 µM

CC1(C)[C@H](C(=O)O)N2C(=O)C[C@H]2S1(=O)=O
active: Potency [4] 8.33 µM
inactive: Potency [1] | Potency [2] | Potency [3] | Potency [11] | Potency [12] | Potency [13] | Potency [6] | Potency [7] | Potency [8] | activity (max response) [9] 9.85% | Potency [10]

CS(=O)(=O)N1CCc2c(-c3cnc(N)nc3)nc(N3CCOCC3)nc21
inactive: Potency [1] | Potency [11]
active: Potency [2] 1.86 µM | Potency [3] 4.17 µM | Potency [4] 8.33 µM | Potency [7] 4.69 µM | Potency [10] 0.708 µM

C1COC(NC(C2CC2)C2CC2)=N1
inactive: Potency [1] | Potency [2] | Potency [3] | Potency [14] | Potency [5] | Potency [11] | Potency [13] | activity (max response) [9] 14.7% and 0.392% | Potency [10]

Clc1ccc(C2(c3ccc(-c4cn[nH]c4)cc3)CCNCC2)cc1
active: Potency [1] 12.6 µM | Potency [2] 2.31 µM and 2.63 µM | Potency [3] 5.17 µM and 7.42 µM | Potency [14] 4.18 µM | Potency [5] 3.32 µM | Potency [11] 5.26 µM | Potency [7] 9.35 µM | Potency [10] 15.8 µM

Cc1cnc(Nc2ccc(N3CCN(C)CC3)cc2)nc1Nc1cccc(S(=O)(=O)NC(C)(C)C)c1
active: Potency [2] 0.103 µM | Potency [3] 0.206 µM | Potency [4] 13.2 µM | Potency [12] 16.6 µM | Potency [13] 7.43 µM | Potency [6] 1.05 µM | Potency [7] 0.935 µM | Potency [8] 1.32 µM | Potency [9] 12.6 µM | Potency [10] 10 µM
inactive: Potency [1]

CN1CCN(c2c(F)cc3c(=O)c(C(=O)O)cn(CCF)c3c2F)CC1
inactive: Potency [1] | Potency [2] | Potency [3] | Potency [4] | Potency [5] | Potency [11] | Potency [12] | Potency [13] | Potency [6] | Potency [7] | Potency [8] | activity (max response) [9] -1.49%

COc1cccc2cc(-c3nc(C4CCC(C(=O)O)CC4)n4ncnc(N)c34)[nH]c12 (stereo unspecified)
active: Potency [2] 461 nM and 366 nM | Potency [3] 580 nM and 461 nM | Potency [11] 0.296 µM | Potency [13] 0.59 µM | Potency [7] 0.935 µM | Potency [8] 1.18 µM
inactive: Potency [1]
